Assay results: PubChem BioAssay (NCI)
“And” between values parts separate entries of the source, which are not always exact repeats. Equal entries are not always repeated. The panel holds about 83,000 compounds, 20% with a hit somewhere; the sample as a whole holds those more often.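 Note: values are percent growth. 100 is the growth of untreated cells, values between 100 and 0 indicate rising inhibition; between -100 and 0 indicates cell death.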 The source made the active and inactive calls. Rule for the calls: active = growth percent below 10; inactive = the rest.

How the values were obtained:
Assay in all cases: NCI-60 one-dose screen, 48 h (100 = growth as untreated, 0 = no growth, -100 = all killed)
[1] = system: MOLT-4 leukemia; conditions: 10 µM
[2] = system: SR leukemia; conditions: 10 µM
[3] = system: RPMI-8226 leukemia; conditions: 10 µM
[4] = system: OVCAR-5 ovarian; conditions: 10 µM
[5] = system: OVCAR-4 ovarian; conditions: 10 µM
[6] = system: SK-OV-3 ovarian; conditions: 10 µM
[7] = system: IGROV1 ovarian; conditions: 10 µM
[8] = system: OVCAR-3 ovarian; conditions: 10 µM
[9] = system: NCI/ADR-RES ovarian; conditions: 10 µM
[10] = system: T-47D breast; conditions: 10 µM
[11] = system: BT-549 breast; conditions: 10 µM
[12] = system: MDA-MB-435 melanoma; conditions: 10 µM
[13] = system: SW-620 colon; conditions: 10 µM
[14] = system: MCF7 breast
[15] = system: HCT-116 colon; conditions: 10 µM
[16] = system: HCC-2998 colon; conditions: 10 µM
[17] = system: KM12 colon; conditions: 10 µM
[18] = system: HS 578T breast; conditions: 10 µM
[19] = system: OVCAR-8 ovarian; conditions: 10 µM

Measured: growth

CC(=O)Nc1c2sscc-2n(C)c1=O
active: [1] -58% | [2] -27.4% | [3] -51.8% | [4] -60.4% | [5] -96.4% | [6] -100% | [7] -88.4% | [8] -100% | [9] -94.8% | [10] -87.4% | [11] -96.4% | [12] -93.7% | [13] -99% | [14]; 10 µM unless noted -60.9% | [15] -100% | [16] -100% | [17] -100%

C=C1C(=O)O[C@@H]2C[C@@H](C)[C@@H]3C=CC(=O)[C@@]3(C)[C@@H](O)[C@H]12
inactive: [6] 11.5% | [18] 18.2% | [9] 12.9%
active: [1] -48.5% | [2] -11.7% | [3] -52.3% | [4] 5.71% | [5] -36.6% | [7] -90.5% | [8] -100% | [10] -58.1% | [11] -85.1% | [12] -88.2% | [13] -30.5% | [14]; 10 µM unless noted -4.11% | [15] -93.5% | [16] -97.7% | [17] -84.3%

CC1CCC2(OC1)OC1C(O)C3C4CCC5CC(OC6OC(CO)C(OC7OC(CO)C(O)C(OC8OCC(O)C(O)C8O)C7OC7OC(CO)C(O)C(OC8OC(CO)C(O)C(O)C8O)C7O)C(O)C6O)C(O)CC5(C)C4CCC3(C)C1C2C (configuration not stated)
active: [2] 9.36% | [3] -47.1% | [4] -62.6% | [5] -66.7% | [6] -35.8% | [7] -47.7% | [8] -83.1% | [9] -59.4% | [11] -74.8% | [14]; 10 µM -34% | [14]; 100 µM -84.7% and -85.4% | [15] -72%
inactive: [1] 28.8% | [10] 50.1% | [12] 47.5% | [13] 51.2% | [17] 34.2%

COC(C(=O)C(O)C(C)O)C1Cc2cc3cc(OC4CC(OC(C)=O)C(OC5CC(O)C(OC)C(C)O5)C(C)O4)cc(O)c3c(O)c2C(=O)C1OC1CC(OC2CC(OC3CC(C)(O)C(OC(=O)C(C)C)C(C)O3)C(O)C(C)O2)C(O)C(C)O1 (configuration not stated)
active: [1] -25.4% | [2] -23.4% | [3] -32.4% | [4] -43.5% | [5] -0.721% | [6] 9.37% | [7] -39.4% | [8] -4.25% | [10] -24.1% | [11] -74.8% | [13] -12% | [14]; 10 µM unless noted 1.47% | [15] -40.2% | [16] -94.4% | [17] -10.4%
inactive: [9] 47.4%

COc1ccc2c(ccc3oc([N+](=O)[O-])cc32)c1
active: [1] -19% | [2] -9.5% | [19] 0.0755% | [4] 9.85% | [6] -12.6% | [8] -13.9% | [9] 2.89% | [11] -35.1% | [12] -77% | [13] 7.19% | [14]; 10 µM unless noted 6.64% | [15] 4.98% | [16] -59.3% | [17] -5.99%
inactive: [3] 12.1% | [5] 28.9% | [10] 15.3%

C[CH2][Hg][S]c1ccccc1C(=O)O
inactive: [6] 21.1% | [7] 16.9% | [16] 59.8% | [17] 69.9%
active: [1] 0.484% | [2] -5.7% | [3] -17.6% | [19] -98.1% | [5] -36.6% | [8] -100% | [9] -13.9% | [10] -80% | [11] -73.4% | [12] -12.7% | [13] -87% | [14]; 10 µM unless noted -95.9% | [15] -88.9%

C#CC1(O)CCC(C(C)(C)C)CC1 (configuration not stated)
inactive: [1] 114% | [2] 113% | [3] 102% | [19] 95.5% | [4] 105% | [5] 116% | [6] 119% | [8] 103% | [9] 106% | [10] 111% | [11] 122% | [12] 89.8% | [13] 106% | [14]; 10 µM unless noted 99% | [15] 108% | [17] 100%

C/C1=C\[C@H](C)C[C@H](C)OC(=O)C[C@H](c2ccc(O)cc2)NC(=O)[C@@H](Cc2c(Br)[nH]c3ccccc23)N(C)C(=O)[C@H](C)NC(=O)[C@@H](C)C1
active: [1] 2.89% | [2] -3.88% | [3] -56.9% | [4] -35.1% | [5] -54.6% | [6] -20.9% | [7] -79.1% | [8] -44.9% | [18] -40.4% | [9] -21.9% | [10] 4.52% | [11] -76.6% | [13] 6.45% | [14]; 10 µM unless noted 9.48% | [15] 0.922% | [16] -86.3% | [17] -4.41%

COC(=O)C1C(O)C(C)C(O)C(C)/C=C\C=C(C)C(=O)Nc2c(C)c(OC(C)=O)c3c(c2O)C(=O)C(C)=C2OCOC(=C23)C(C)=CC(C)(O)C(O)C(C)C1O (configuration not stated)
inactive: [1] 51.9% | [2] 49.3% | [3] 95.3% | [4] 77% | [5] 79.4% | [6] 108% | [7] 58.7% | [8] 105% | [18] 81.7% | [9] 105% | [10] 100% | [11] 121% | [13] 94.2% | [14]; 10 µM unless noted 93.6% | [15] 99.9% | [16] 91.6% | [17] 102%

O=[N+]([O-])c1ccc(N2CCOCC2)c2c1no[n+]2[O-]
active: [1] 3.12% | [3] -7.12% | [5] -6.35% | [6] 7.59% | [8] -34.3% | [18] 1.69% | [10] 2.59% | [11] -41.5% | [13] 3.22% | [15] -25.9% | [16] -49.1% | [17] -73.5%
inactive: [19] 28.1% | [4] 43.8% | [9] 16.3% | [14]; 10 µM unless noted 13.7%

O=[N+]([O-])c1cc[n+]([O-])c2ccccc12
active: [1] 3.5% | [3] -7.21% | [19] -31.1% | [4] -13.7% | [5] -99.6% | [6] -18.4% | [7] -24.3% | [8] 4.56% | [9] -55.1% | [10] -20.5% | [11] -65.9% | [13] -69.3% | [14]; 10 µM unless noted -16.7% | [15] -71.2% | [16] -94.5% | [17] -89.5%

C[C@]12CC[C@H]3[C@@H](CCC4=CC(=O)CC[C@@H]43)[C@@H]1CC[C@@H]2OC(=O)N(CCCl)N=O
inactive: [1] 12.8% | [19] 54.3% | [4] 108% | [5] 84.8% | [6] 46.7% | [8] 89.9% | [18] 69.7% | [9] 49% | [10] 54.2% | [11] 66.6% | [12] 68.5% | [13] 52.5% | [14]; 10 µM unless noted 58.4% | [15] 51.7% | [16] 58.1% | [17] 28.2%
active: [3] 5.42% | [7] -2.36%
